# Biological target: WDR59
# Experiment: pooled miR-30 sensor sort-seq; sequence = guide strand
# Details: shRNA
# Further: reference of the scale not given here.
row,Sequence,sensor-assay potency score (higher = more potent)
1,TAAAGCTAGGATATCGACTATG,-0.97
2,TAACCTGCTCCGCAGAACCTGG,-1.45
3,TAGACAACACACAAAGCGCAGC,-0.806
4,ATAGACAACACACAAAGCGCAG,-1.07

# Biological target: WDR74
# Experiment: as above
# Details: shRNA
row,Sequence,sensor-assay potency score (higher = more potent)
1,TATCCTCAAGACTCTGTCCAAG,-0.997
2,TTCTTCTTTCTCCGTCTCGTTT,-0.81
3,TTGAGACTTGAGATAAACCTTA,0.692
4,TTCACCGTCCTGTCCGCGCAGC,-1.09
5,TGGATCATAAACACGGACCTGG,0.064
6,TATCTTCAAAGCATTCTCTTTC,-0.0108
7,ATATCTTCAAAGCATTCTCTTT,-1.27
8,TGTCTCTGTGTCTTCTAGGGGC,-0.152
9,TTTCGCTGAAGATTTACCCCTT,0.223
10,TGACAAGCTTCTGTGATCCTGG,0.195
11,TAGTGAGTACTCTCCATAGGTG,-0.709
12,TTCAAGATCCCAGTCTCGGTGC,-0.0333

# From the OligoGym collection
